In all, about 420,000 compounds went through this assay and about 50,000 (12%) were called active. Entries that show only a call come without a potency. Not shown: some 26% with an inconclusive outcome. The sample holds actives, similar compounds and a random draw of the others, so the mix is not that of the screen. Calls come from the whole dose curve; as a rule, active = well fitted inhibition curve with a large enough effect; inconclusive = small, poorly fitted or top-dose-only effect; inactive = flat fitted curve, though single readings scatter.
Assay: qHTS for Inhibitors of human tyrosyl-DNA phosphodiesterase 1 (TDP1): qHTS in cells in presence of CPT; note: nearly all actives have a fitted effect of over 55% in size
Conditions: chicken DT40 Tdp1-/-;hTDP1 cells + 20 nM CPT, ATP luminescence, 48 h; series mostly up to 46.2 µM
Procedure, shortened: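 Chicken DT40 Tdp1-/- cells complemented with human TDP1, 400 cells/well, exposed to compounds plus 20 nM camptothecin for at least 48 h at 37 C; viability read as ATP content by CellTiter-Glo luminescence.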
Potency is the fitted concentration of half-maximal effect.

Compound	Potency
O=C(NCc1ccco1)c1nc2ncccn2n1	inactive
COc1ccc(N(CC(=O)NCC2CCCO2)C(=O)CCC(=O)Nc2nccs2)c(OC)c1 (stereo unspecified)	inactive
CCOC(=O)C1CCN(C(=O)c2cccc(S(=O)(=O)N(CC)c3ccccc3)c2)CC1	14.6 µM (active)
O=C(COc1ccc(S(=O)(=O)N2CCOCC2)cc1Cl)N1CCOCC1	inactive
Cc1nc(N)c(Br)c(C)c1Br	inactive
Cc1nnc(NCCO)c2ccccc12	inactive
COc1ccc(C)cc1-n1nnnc1SCc1nc2ccccc2c(=O)[nH]1	13 µM (active)
COc1ccc(C(=O)NC(C)c2nccs2)cc1OC1CCN(C(C)C)CC1 (stereo unspecified)	inactive
O=C(Nc1cccc(C(F)(F)F)c1)c1ccc(N2CCNCC2)c([N+](=O)[O-])c1	14.6 µM (active)
Cc1cc(C)c(C(=O)CSc2nc(C)cc(=O)[nH]2)c(C)c1	inactive
O=C(CCNS(=O)(=O)c1ccccc1C(F)(F)F)NCc1ccc2c(c1)OCO2	inactive
COc1ccc(C(=O)N2CCC(C(=O)Nc3ccc(C)cc3)CC2)cc1	18.4 µM (active)
COc1ccc2c(c1)N(C)/C(=C1/SC(=S)N(NC(C)=O)C1=O)S2	inactive
CCCn1c(C(O)c2cc(OC)ccc2OC)nc2ccccc21 (stereo unspecified)	inactive
Cc1c(C(=O)NCC2CC2)sc(=O)n1Cc1cccc(F)c1	inactive
Cc1ccc(S(=O)(=O)NN=C2CC(C)(C)CC(=O)C2(C)C)cc1	inactive
CCn1c(-c2cccnc2Cl)nc2cc(C)c(C)cc21	inactive
Cc1ccc(NC(=O)CSc2nc3c(c(=O)[nH]2)CN(Cc2ccc4c(c2)OCO4)CC3)cc1C	inactive
COc1ccc(CCNC(=O)CCC(=O)NC2CCCCC2)cc1OC	inactive

Compound	Potency
COc1ccc(C(=O)NCc2ccccc2C)cc1S(=O)(=O)NC1CCCC1	inactive
CC(C)c1ccc(S(=O)(=O)N2CCN(C(=O)c3ccc(N4CCCC4)c([N+](=O)[O-])c3)CC2)cc1	16.4 µM (active)
Cc1ccccc1-c1nc(SCC(=O)N(C)c2ccccc2)c2c(=O)n(C)c(=O)n(C)c2n1	20.6 µM (active)
O=C(c1c(F)cccc1Cl)N1CCN(c2ccccn2)CC1	inactive
CN=C1S/C(=C\c2c(OC)cc(OC)cc2OC)C(=O)N1C	inactive
CCCCn1c(N)c(N2CCOCC2)c(=O)n(CC(=O)NCCc2ccccc2)c1=O	inactive
O=C1CC(c2ccccc2)=NN1c1ccc([N+](=O)[O-])cc1	16.4 µM (active)
C=CCn1c(=S)[nH]c2nc3c(cc2c1=O)COC(C)(C)C3	inactive
CCOc1ccc(C(C)C)cc1S(=O)(=O)n1nc(C)cc1C	16.4 µM (active)
CCCc1nn2c(=O)cc(COC(=O)c3ccc(NC(=O)C(C)Oc4ccccc4)cc3)nc2s1 (stereo unspecified)	inactive
CN(C)C1CN(Cc2cn(Cc3ccccc3)nn2)S(=O)(=O)C1 (stereo unspecified)	inactive
COc1ccc(-n2ncc3c2CC(C)(C)CC3NC(=O)CCc2c(C)noc2C)cc1 (stereo unspecified)	inactive
CCC(C)[C@H]1COCCS(=O)(=O)N1Cc1ccc(C)cc1 (stereo partly specified)	inactive
C=C(C)CNC(=O)c1ccc(OC2CCN(C(=O)COC)CC2)cc1	inactive
CC(=O)N1CC(=O)N(CC(=O)Nc2ccc(Br)cc2)C1=S	inactive
COc1cccc(OC)c1C(=O)Nc1sc2c(c1C(N)=O)CCCC2	inactive
Cc1ccc(CNC(=O)C2(C(F)(F)F)C/C(=C\Cc3ccccc3)CCCO2)o1 (stereo unspecified)	16.4 µM (active)
COc1ccccc1OCC(O)CN1CCOCC1 (stereo unspecified)	inactive
COCCn1c(C)cc(C(=O)CSc2nc3ccccc3c(=O)n2C(C)COC)c1C (stereo unspecified)	20.6 µM (active)

Compound	Potency
Cc1ccc(CNC(=O)COc2ccc3c(c2)CCC3)cc1	inactive
CCOC(=O)Nc1sc(C(=O)N(C)C)c(C)c1C(=O)OCC	inactive
O=C(Nc1nnc(C2CC2)s1)C1=NN(C2CCS(=O)(=O)C2)C(=O)CC1 (stereo unspecified)	inactive
C=CCn1c(=NC(=O)c2ccc(S(=O)(=O)N3CCCC3)cc2)sc2cc(NC(C)=O)ccc21	inactive
C[C@H]1CN([C@@H](C)CO)C(=O)CCCn2cc(nn2)CO[C@@H]1CN(C)S(=O)(=O)c1cccs1	inactive
CCCCn1c(N)c(N(CCOC)C(=O)c2cccc(OCc3ccccc3)c2)c(=O)[nH]c1=O	inactive
CCOc1ccc2nc(C(=O)N3CCCC(C)C3)sc2c1 (stereo unspecified)	inactive
CCOc1cc(NC(=S)NCc2ccco2)c(OCC)cc1NC(=O)c1ccco1	inactive
CCOC(=O)c1c(C)oc2nc(C)nc(Nc3ccc(CC)cc3)c12	inactive
Cc1cc2nc(C)n(CCCNC(=O)Nc3ccccc3)c2cc1C	inactive
CN(C)S(=O)(=O)c1ccc(C(=O)NCCN=C2NS(=O)(=O)c3ccccc32)cc1	inactive
O=C(C1=C[C@H](c2coc3ccccc3c2=O)C[C@H](OCc2ccc(CO)cc2)O1)N1CCOCC1	inactive
CCN(CC)CCN(C(=O)c1cc(Cl)sc1Cl)c1nc2cc3c(cc2s1)OCO3	inactive
O=C(O)CSCC(=O)Nc1cccc(C(F)(F)F)c1	inactive
CC(Oc1ccccc1F)C(=O)NN (stereo unspecified)	inactive
CN(CC(=O)O)S(=O)(=O)c1ccc2oc3ccccc3c2c1	inactive
Cc1ccc(CSc2nnc(-c3cnccn3)n2C)cc1	inactive
CCN(CC)CCCN1C(=O)C(=O)/C(=C(/O)c2c(C)nc3ccccn23)C1c1ccc(C)o1 (stereo unspecified)	inactive
